Measured values published in PubChem BioAssay (EPA / NIEHS).
Some compounds were tested as several samples or in several runs, with calls that do not always agree. Activity calls are given as the source filed them. The calls were made as follows: active = hit-call score of the fitted dose curve at least 0.9, where 1 is the maximum; inactive = score below 0.9.

Assays:
[1] = molecular target: Transcription factor E2F1 (Homo sapiens) (UniProt Q01094); test: ATG_E2F_CIS: Attagene CIS-FACTORIAL HepG2 Assay for human E2F Transcription Factor 1 (AID 2282935); conditions: HepG2 Attagene cis-reporter, E2F reporter RNA transcripts; actives raise or lower the signal
Transcription factor E2F1 (Homo sapiens), sequence (Q01094 whole entry, looked up): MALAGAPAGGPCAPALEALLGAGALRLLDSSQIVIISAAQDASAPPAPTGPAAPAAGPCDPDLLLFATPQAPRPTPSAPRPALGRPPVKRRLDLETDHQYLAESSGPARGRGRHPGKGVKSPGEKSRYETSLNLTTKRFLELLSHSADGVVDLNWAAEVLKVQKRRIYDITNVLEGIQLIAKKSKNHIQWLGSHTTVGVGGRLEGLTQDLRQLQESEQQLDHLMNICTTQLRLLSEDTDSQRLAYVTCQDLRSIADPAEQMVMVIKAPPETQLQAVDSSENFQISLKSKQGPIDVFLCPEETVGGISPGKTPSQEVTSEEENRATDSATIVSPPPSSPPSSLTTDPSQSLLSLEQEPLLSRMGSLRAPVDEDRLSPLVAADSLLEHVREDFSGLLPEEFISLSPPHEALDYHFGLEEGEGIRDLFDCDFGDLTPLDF
How it was run: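 Gain or loss of reporter transcript, fitted against DMSO, reflects E2F1-driven transcription. Transiently transfected HepG2 dosed 24 h before RNA isolation. Quantified by fluorescent RT-PCR products separated by capillary electrophoresis.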

[2] = ATG_E_Box_CIS: Attagene CIS-FACTORIAL HepG2 Assay for human Enhancer Box (E-box) (AID 2282936); conditions: HepG2 E-box cis-reporter transcription, actives raise or lower the signal
How it was run: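 E-box-driven reporter transcripts measured in transiently transfected HepG2 after 24 h exposure: RNA reverse-transcribed, PCR-amplified, fluorescently labelled, digested and resolved by capillary electrophoresis. Gain or loss relative to DMSO.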

[3] = ATG_M_61_CIS: Attagene CIS-FACTORIAL HepG2 Assay for M61 Transcription Factor (Internal Marker) (AID 2282937); conditions: HepG2 Attagene CIS-FACTORIAL M61 internal marker reporter; actives raise or lower the signal
How it was run: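 Transfect HepG2 with MRTUs; dose 24 h; isolate RNA; reverse-transcribe with DNase I treatment; PCR-amplify, FAM-label and cut with HpaI for 2 h at 37 C; resolve by CE. Bidirectional fitting against DMSO.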

[4] = ATG_EGR_CIS: Attagene CIS-FACTORIAL HepG2 Assay for human Early Growth Response 1 (EGR1) (AID 2282938); conditions: HepG2 Attagene CIS-FACTORIAL EGR reporter mRNA; actives raise or lower the signal
How it was run: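 After a 24 h treatment of transiently transfected HepG2 cells, total RNA was reverse-transcribed and reporter sequences PCR-amplified, labelled and run on capillary electrophoresis. Reporters sit under cis-regulatory promoters sensing endogenous factors.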

[5] = ATG_M_19_CIS: Attagene CIS-FACTORIAL HepG2 Assay for M19 Transcription Factor (Internal Marker) (AID 2282939); conditions: HepG2 Attagene CIS-FACTORIAL M19 internal marker reporter; actives raise or lower the signal
How it was run: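 Transfect HepG2 with MRTU reporter library → dose chemical, 24 h → isolate total RNA, reverse-transcribe with oligo(dT) → PCR, 6-FAM label, HpaI cut (2 h, 37 C) → capillary electrophoresis. Bidirectional fit vs DMSO.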

[6] = ATG_ERE_CIS: Attagene CIS-FACTORIAL HepG2 Assay for Estrogen Response Element (ERE) (AID 2282940); conditions: HepG2 ERE cis-reporter, Attagene RNA transcript; actives raise or lower the signal
How it was run: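 Transient MRTU transfection of human HepG2; cis-element promoters; 24 h dosing; total RNA → RT (oligo dT) → PCR → 6-FAM primer extension → HpaI digest → CE fluorescence. Bidirectional fit, DMSO baseline.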

[7] = ATG_Ets_CIS: Attagene CIS-FACTORIAL HepG2 Assay for human Erythroblast Transformation Specific (ETS) (AID 2282941); conditions: HepG2 ETS cis-reporter transcription, actives raise or lower the signal
How it was run: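 Cis-regulated reporter mRNA induction in HepG2 (transient transfection), 24 h exposure, RT-PCR plus capillary electrophoresis detection; DMSO serves as negative control and baseline.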

[8] = molecular target: Hepatocyte nuclear factor 3-beta (Homo sapiens) (UniProt Q9Y261); test: ATG_FoxA2_CIS: Attagene CIS-FACTORIAL HepG2 Assay for human Forkhead box A2 (FOXA2) (AID 2282942); conditions: HepG2 cis-reporter transcription factor activity, 24 h; actives raise or lower the signal
Hepatocyte nuclear factor 3-beta (Homo sapiens), sequence (Q9Y261 whole entry, looked up): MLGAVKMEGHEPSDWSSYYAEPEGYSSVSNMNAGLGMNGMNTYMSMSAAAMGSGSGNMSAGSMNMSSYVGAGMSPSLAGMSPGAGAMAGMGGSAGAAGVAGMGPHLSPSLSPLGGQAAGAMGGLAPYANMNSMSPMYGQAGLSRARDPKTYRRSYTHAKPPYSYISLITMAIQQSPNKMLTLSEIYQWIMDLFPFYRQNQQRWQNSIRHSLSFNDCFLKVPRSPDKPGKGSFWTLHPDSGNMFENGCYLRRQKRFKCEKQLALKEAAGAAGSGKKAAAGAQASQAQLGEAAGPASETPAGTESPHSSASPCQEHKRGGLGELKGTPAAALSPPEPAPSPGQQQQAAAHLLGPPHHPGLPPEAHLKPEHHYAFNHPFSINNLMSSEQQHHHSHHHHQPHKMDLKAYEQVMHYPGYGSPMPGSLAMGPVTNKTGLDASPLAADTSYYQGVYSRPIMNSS
How it was run: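 24 h dosing of HepG2 bearing cis-reporter constructs; mRNA readout by RT-PCR/CE fluorescence; bidirectional fit, DMSO baseline.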

[9] = ATG_FoxO_CIS: Attagene CIS-FACTORIAL HepG2 Assay for human Forkhead box O (FoxO) (AID 2282943); conditions: HepG2 Attagene cis-reporter, FoxO element, mRNA; actives raise or lower the signal
How it was run: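 Endogenous transcription factor activity read from multiplexed cis-promoter reporter transcripts in transiently transfected HepG2, 24 h after dosing. Reporter RNA measured via RT-PCR plus capillary electrophoresis of FAM-labeled products; gain or loss relative to DMSO.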

[10] = ATG_GATA_CIS: Attagene CIS-FACTORIAL HepG2 Assay for human GATA Binding Protein (AID 2282944); conditions: HepG2 GATA cis-element reporter, Attagene multiplex mRNA; actives raise or lower the signal
How it was run: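 Transient MRTU transfection, HepG2, 24 h compound exposure. Total RNA → oligo(dT) RT → PCR → 6-FAM primer extension → HpaI cut → CE. Bidirectional fit vs DMSO.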

[11] = ATG_GLI_CIS: Attagene CIS-FACTORIAL HepG2 Assay for human Zinc Finger Protein GLI1 (AID 2282945); conditions: HepG2, Attagene cis-factorial reporter mRNA, GLI element; actives raise or lower the signal
How it was run: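 Bidirectional curve fits relative to DMSO, using reporter mRNA levels from RT-PCR plus capillary electrophoresis. Cells were HepG2 transiently carrying cis-regulated reporter constructs, harvested 24 h after dosing.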

[12] = molecular target: Bile acid receptor (Homo sapiens) (UniProt Q96RI1); test: ATG_IR1_CIS: Attagene CIS-FACTORIAL HepG2 Assay for human Nuclear Receptor Subfamily 1 Group H Member 4 (NR1H4), IR1 submotif (AID 2282946); conditions: IR1 reporter transcription, actives raise or lower the signal
Bile acid receptor (Homo sapiens), sequence (Q96RI1 whole entry, looked up): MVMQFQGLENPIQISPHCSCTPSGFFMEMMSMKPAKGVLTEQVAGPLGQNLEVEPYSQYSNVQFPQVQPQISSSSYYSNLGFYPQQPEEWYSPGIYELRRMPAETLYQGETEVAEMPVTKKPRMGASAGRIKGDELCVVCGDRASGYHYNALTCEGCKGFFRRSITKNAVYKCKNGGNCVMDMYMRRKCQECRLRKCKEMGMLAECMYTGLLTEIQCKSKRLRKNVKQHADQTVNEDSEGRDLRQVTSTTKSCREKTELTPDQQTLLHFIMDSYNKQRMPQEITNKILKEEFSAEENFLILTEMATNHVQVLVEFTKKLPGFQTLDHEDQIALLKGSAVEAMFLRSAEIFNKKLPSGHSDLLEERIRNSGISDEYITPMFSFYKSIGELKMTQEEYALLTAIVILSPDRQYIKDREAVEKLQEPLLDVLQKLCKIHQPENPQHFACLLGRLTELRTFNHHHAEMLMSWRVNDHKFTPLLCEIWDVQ
How it was run: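 HepG2 cells transiently transfected with multiplexed cis-element reporter units read endogenous transcription factor activity. After 24 h compound exposure, reporter mRNA was quantified by RT-PCR, fluorescent labelling, HpaI digestion and capillary electrophoresis; bidirectional fitting versus DMSO baseline.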

[13] = ATG_GRE_CIS: Attagene CIS-FACTORIAL HepG2 Assay for human Glucocorticoid Response Elements (GRE) (AID 2282947); conditions: HepG2 GRE cis-reporter, Attagene multiplex mRNA; actives raise or lower the signal
How it was run: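 Reporter transcripts read by RT-PCR with capillary electrophoresis fluorescence after a 24 h chemical exposure of HepG2 cells transiently transfected with multiple cis-element reporter units. Gain or loss fitted against DMSO.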

[14] = ATG_ISRE_CIS: Attagene CIS-FACTORIAL HepG2 Assay for human Interferon Regulatory Factor 1 (IRF1) binding to an Interferon-Stimulated Response Element (ISRE) (AID 2282948); conditions: HepG2 ISRE cis-reporter (Attagene), mRNA transcription readout; actives raise or lower the signal
How it was run: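 Multiplexed mRNA reporter readout in human liver HepG2 cells: cis-element-driven reporters transfected, compound added for 24 h, transcripts amplified, fluorescently labelled and sized by capillary electrophoresis; curve fitting bidirectional against DMSO.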

[15] = ATG_M_32_CIS: Attagene CIS-FACTORIAL HepG2 Assay for M32 Transcription Factor (Internal Marker) (AID 2282949); conditions: HepG2 Attagene cis-factorial M32 reporter, mRNA; actives raise or lower the signal;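 also: background control marker of the multiplexed CIS panel rather than a real target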
How it was run: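 HepG2 transfectants (cis-regulated reporter transcription units) dosed 24 h. Reporter mRNA by RT-PCR plus CE, analysed as gain or loss relative to DMSO.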

[16] = molecular target: Hypoxia-inducible factor 1-alpha (Homo sapiens) (UniProt Q16665); test: ATG_HIF1a_CIS: Attagene CIS-FACTORIAL HepG2 Assay for human Hypoxia Inducible Factor 1 (HIF1A) (AID 2282951); conditions: HepG2 Attagene cis-factorial HIF1a reporter transcription; actives raise or lower the signal
Hypoxia-inducible factor 1-alpha (Homo sapiens), sequence (Q16665 whole entry, looked up): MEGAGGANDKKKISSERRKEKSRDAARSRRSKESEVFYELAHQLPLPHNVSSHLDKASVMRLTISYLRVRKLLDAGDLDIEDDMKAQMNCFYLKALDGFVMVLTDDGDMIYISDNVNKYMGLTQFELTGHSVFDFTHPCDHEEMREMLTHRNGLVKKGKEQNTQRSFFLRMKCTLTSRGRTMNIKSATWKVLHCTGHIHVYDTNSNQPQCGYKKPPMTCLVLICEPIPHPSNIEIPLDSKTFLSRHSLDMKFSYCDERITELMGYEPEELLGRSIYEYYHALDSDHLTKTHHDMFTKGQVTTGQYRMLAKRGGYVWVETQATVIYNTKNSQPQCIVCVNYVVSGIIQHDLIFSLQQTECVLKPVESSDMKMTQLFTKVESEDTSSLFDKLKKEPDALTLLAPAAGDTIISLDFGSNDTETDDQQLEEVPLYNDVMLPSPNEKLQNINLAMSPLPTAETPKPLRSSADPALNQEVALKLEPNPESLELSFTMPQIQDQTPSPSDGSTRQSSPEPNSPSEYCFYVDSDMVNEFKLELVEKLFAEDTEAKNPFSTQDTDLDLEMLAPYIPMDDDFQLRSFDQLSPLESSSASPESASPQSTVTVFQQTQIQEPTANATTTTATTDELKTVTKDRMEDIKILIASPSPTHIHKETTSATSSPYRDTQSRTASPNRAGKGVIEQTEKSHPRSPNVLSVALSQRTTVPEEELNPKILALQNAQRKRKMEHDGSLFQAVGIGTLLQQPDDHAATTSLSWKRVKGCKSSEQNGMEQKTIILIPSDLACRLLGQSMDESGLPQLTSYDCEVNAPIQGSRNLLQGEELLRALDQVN
How it was run: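 After 24 h chemical exposure of reporter-transfected HepG2 cells, reporter cDNA was PCR-amplified, labelled by 6-FAM primer extension (2 min 95 C, 20 s 68 C, 10 min 72 C), HpaI-cut (2 h, 37 C) and analysed by CE.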

[17] = molecular target: Hepatocyte nuclear factor 6 (Homo sapiens) (UniProt Q9UBC0); test: ATG_HNF6_CIS: Attagene CIS-FACTORIAL HepG2 Assay for human Hepatocyte Nuclear Factor 6 (HNF6) (AID 2282952); conditions: HepG2 Attagene cis-factorial HNF6 reporter transcription; actives raise or lower the signal
Hepatocyte nuclear factor 6 (Homo sapiens), sequence (Q9UBC0 whole entry, looked up, the tested form may be a part): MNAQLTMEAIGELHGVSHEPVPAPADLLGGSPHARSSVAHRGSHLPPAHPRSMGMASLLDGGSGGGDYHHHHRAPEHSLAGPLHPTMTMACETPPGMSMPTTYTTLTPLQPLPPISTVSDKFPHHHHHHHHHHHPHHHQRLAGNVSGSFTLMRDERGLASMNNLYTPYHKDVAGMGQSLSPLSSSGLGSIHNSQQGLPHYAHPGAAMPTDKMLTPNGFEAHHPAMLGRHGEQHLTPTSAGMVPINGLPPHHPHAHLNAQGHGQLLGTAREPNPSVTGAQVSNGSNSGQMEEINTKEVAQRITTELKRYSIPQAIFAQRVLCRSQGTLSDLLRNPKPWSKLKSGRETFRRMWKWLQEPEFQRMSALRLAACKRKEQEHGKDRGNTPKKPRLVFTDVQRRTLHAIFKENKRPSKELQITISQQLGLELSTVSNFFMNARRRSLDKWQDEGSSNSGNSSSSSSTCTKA
How it was run: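 Using cis-element reporters in HepG2 liver cells, the assay tracks endogenous factor-driven transcription 24 h post-dosing. Signal comes from 6-FAM-labelled, HpaI-digested RT-PCR fragments, with gain or loss scored against DMSO.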

[18] = molecular target: Heat shock factor protein 1 (Homo sapiens) (UniProt Q00613); test: ATG_HSE_CIS: Attagene CIS-FACTORIAL HepG2 Assay for human Heat Shock Transcription Factor 1 (HSE) (AID 2282953); conditions: HepG2 HSE cis-reporter, Attagene RNA transcription; actives raise or lower the signal
Heat shock factor protein 1 (Homo sapiens), sequence (Q00613 whole entry, looked up): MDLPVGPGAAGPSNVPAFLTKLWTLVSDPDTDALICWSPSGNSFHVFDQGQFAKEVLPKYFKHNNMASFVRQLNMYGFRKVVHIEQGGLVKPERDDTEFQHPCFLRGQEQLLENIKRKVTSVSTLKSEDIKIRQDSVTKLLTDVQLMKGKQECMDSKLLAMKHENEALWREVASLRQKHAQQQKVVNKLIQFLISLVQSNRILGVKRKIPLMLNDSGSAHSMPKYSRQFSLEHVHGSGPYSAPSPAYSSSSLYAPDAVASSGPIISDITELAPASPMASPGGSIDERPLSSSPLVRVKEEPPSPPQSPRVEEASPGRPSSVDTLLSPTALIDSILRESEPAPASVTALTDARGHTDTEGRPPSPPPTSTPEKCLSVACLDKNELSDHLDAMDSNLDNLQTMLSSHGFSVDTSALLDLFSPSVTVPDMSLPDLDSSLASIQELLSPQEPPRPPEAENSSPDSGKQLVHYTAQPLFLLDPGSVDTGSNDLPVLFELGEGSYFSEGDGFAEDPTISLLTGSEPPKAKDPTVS
How it was run: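 HepG2, transient MRTU transfection, cis-promoter reporters (endogenous TF activity). 24 h compound. RNA → oligo(dT) RT → PCR → 6-FAM primer extension → HpaI cut → CE. Bidirectional fit vs DMSO.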

[19] = ATG_MRE_CIS: Attagene CIS-FACTORIAL HepG2 Assay for human Metal Responsive Element (MRE) (AID 2282954); conditions: HepG2 MRE cis-reporter transcription, Attagene multiplex; actives raise or lower the signal
How it was run: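 Endogenous MRE-dependent transcription read as reporter mRNA in transiently transfected human HepG2 cells at 24 h. RNA reverse-transcribed, PCR-amplified, labelled and resolved by capillary electrophoresis; gain or loss relative to DMSO.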

Measured: AC50

c1ccc(B(c2ccccc2)c2ccccc2)cc1
active: [2] 160 µM | [6] 9.96 µM | [16] 58.4 µM | [19] 51.6 µM
inactive: all other assays above

O=C(O)C(F)(F)C(F)(F)C(F)(F)F
inactive: [1] | [2] | [3] | [4] | [5] | [6] | [7] | [8] | [9] | [10] | [11] | [12] | [13] | [14] | [15] | [17] | [19]
active: [6] 150 µM

COC(=O)C1CCC(C(=O)OC)CC1 (centres undefined)
active: [6] 20.5 µM
inactive: [1] | [2] | [4] | [5] | [6] | [7] | [8] | [9] | [10] | [11] | [12] | [14] | [15] | [16] | [17] | [18] | [19]

Oc1ccc(Nc2ccccc2)cc1
active: [2] 100 µM | [6] 8.42 µM | [18] 168 µM | [19] 61.1 µM
inactive: all other assays above
